Compounds with a hit are over-represented: about 2.4% of the library has one in this group of screens.
WRN inhibitor = blocks human WRN helicase | WRN helicase unwinding, fluorescent forked duplex, kinetic | Q14191 | Potency, µM (highest dose often 114 µM), for inactives: top-dose activity change, negative = inhibition, most hits filed as inhibitors | 0.46% of 360,000 active | AID 651768; further: potency means the concentration at half of the fitted maximal effect; on the % scale 0 is the no-effect control and ±100 the full control effect; nearly all actives have a fitted effect of over 55% in size
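Kinetic red-fluorescence monitoring (525/598 nm) tracks WRN helicase activity after 100 nM fluorophore-quencher forked duplex and 2 mM ATP are added to 20 nM enzyme pretreated 15 min at room temperature with compound.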
FEN1 inh = human FEN1 inhibition | Recombinant FEN1 flap cleavage, fluorescence, 15 min | Potency, µM (doses to about 114 µM), for the others: top-dose activity change, negative = inhibition, actives largely listed as inhibitors | 0.35% of 390,000 active | AID 588795; further: potency means the concentration at half of the fitted maximal effect; on the % scale 0 is the no-effect control and ±100 the full control effect; nearly all actives have a fitted effect of over 65% in size
Target sequence (P39748 whole entry, looked up): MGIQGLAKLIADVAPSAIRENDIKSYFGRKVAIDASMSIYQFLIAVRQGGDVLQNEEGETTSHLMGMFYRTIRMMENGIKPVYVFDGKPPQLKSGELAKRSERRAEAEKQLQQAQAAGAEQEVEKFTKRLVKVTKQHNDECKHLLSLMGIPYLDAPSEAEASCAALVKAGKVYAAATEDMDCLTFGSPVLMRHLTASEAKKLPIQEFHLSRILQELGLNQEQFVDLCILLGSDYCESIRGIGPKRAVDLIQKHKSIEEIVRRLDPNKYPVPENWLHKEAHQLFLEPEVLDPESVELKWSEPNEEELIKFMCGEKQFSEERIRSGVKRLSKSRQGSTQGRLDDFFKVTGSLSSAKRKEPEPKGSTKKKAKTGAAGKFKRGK
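With each library titrated from low to high concentration, compounds met 10 nM FEN1 for 15 min at room temperature before 50 nM substrate was added; readings at 0 and 15 min fed four-parameter Hill curve fits.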
Pol kappa inh-1 = blocks human DNA polymerase kappa activity; 0.53% of 400,000 active; AID 588579; purified Pol kappa, fluorescent DNA synthesis assay, 10 min; Potency, µM (doses to about 107 µM), without a hit: at the top dose activity, negative = inhibition, most hits filed as inhibitors; further: potency means the concentration at half of the fitted maximal effect; on the % scale 0 is the no-effect control and ±100 the full control effect
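Kinetic fluorescence readout at 0 and 10 min followed reaction start with substrate at 50 nM final. Beforehand, enzyme (10 nM Pol kappa) stood 15 min with compound at room temperature; buffer-only wells were negative controls.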
Pol eta inh-1 = DNA polymerase eta (human) inhibition; AID 588591; Potency, µM (doses to about 114 µM), inactives show at the highest dose activity change, negative = inhibition, most hits filed as inhibitors; recombinant Pol eta, fluorescent DNA replication assay; 1.2% of 390,000 active; further: potency means the concentration at half of the fitted maximal effect; on the % scale 0 is the no-effect control and ±100 the full control effect
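Pol eta (10 nM) was preincubated with compounds for 15 min at room temperature, after which fluorescent replication substrate (50 nM final) was added to start the reaction. Fluorescence was read kinetically at 0 and 10 min.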
Pol beta inh-1 = inhibitors of human DNA polymerase beta. P06746. Pol beta primer extension/strand displacement, fluorescence kinetic. Potency, µM (top dose mostly 114 µM), inactives show at the highest dose activity change, negative = inhibition, usual class: inhibitors. 1.3% of 340,000 active. AID 485314; further: potency means the concentration at half of the fitted maximal effect; on the % scale 0 is the no-effect control and ±100 the full control effect
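Reaction started by 50 nM substrate onto compound-treated Pol beta (10 nM, 15 min preincubation, room temperature); plates read at 0 min and 10 min. Normalized concentration-effect data fitted by four-parameter Hill equation.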
Pol iota inh = inhibitors of human DNA polymerase iota. Q9UNA4. Potency, µM (top dose mostly 115 µM), for the others: at the highest dose activity, negative = inhibition, most hits filed as inhibitors. AID 588590. 1% of 390,000 active. Pol iota fluorescent replication assay, 10 min; further: potency means the concentration at half of the fitted maximal effect
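Fluorescent replication assay read twice, at 0 min and 10 min after adding 50 nM (final) substrate. Enzyme (10 nM) and compounds were first incubated 15 min at room temperature; enzyme-free buffer wells were negative controls.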
Pol beta inh-2 = Validate hits inhibiting human DNA polymerase beta | Pol beta primer extension/strand displacement, fluorescence kinetic | Potency, µM, actives largely listed as inhibitors | 87% of 250 active | AID 540280 | shares compounds with Pol beta inh-1; calls by dose curve; further: potency means the concentration at half of the fitted maximal effect
Klenow inh = Klenow polymerase inhibition, pol beta selectivity check; Klenow exo- polymerase counter-screen, fluorescent DNA substrate; AID 540300; 250 tested, under 10 active; activity change, negative = inhibition, % at 57.1 µM; shares compounds with Pol beta inh-1
HIV RT counter = counter-screen for DNA polymerase beta inhibitors: HIV-1 RT inhibition; shares compounds with Pol beta inh-1; HIV-1 RT polymerase activity, counter-screen; activity % (negative = inhibition, positive = activation), % at 57.1 µM; 250 tested, under 10 active
BAZ2B confirm = confirmation of human BAZ2B bromodomain inhibitors | Potency, µM, most hits filed as inhibitors | AlphaScreen BAZ2B / biotin-H3K14Ac peptide displacement | shares compounds with Pol kappa inh-1 | 100% of 25 active; calls by dose curve
AlphaScreen ctr = AlphaScreen signal interference, BAZ2B hit counter-screen. shares compounds with Pol kappa inh-1. AlphaScreen biotin-His6 peptide bead counterscreen, signal decrease. Potency, µM (series often up to 57.1 µM), inactives show at the top dose activity change, negative = inhibition, actives largely listed as inhibitors. 25 tested, under 10 active. AID 588859;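 active means clear concentration-dependent signal drop in the bead assay lacking the target, so a primary-screen artifact; inconclusive means weak, partial or single-dose response; inactive means no response, so a real primary hit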
TbPGK inh = blocks T. brucei phosphoglycerate kinase; shares compounds with Pol kappa inh-1; TbPGK coupled GAPDH assay, Kinase-Glo luminescence; Potency, µM (top dose mostly 57.5 µM), for inactives: top-dose activity change, negative = inhibition, usual class: inhibitors; 79% of 500 active; AID 686980; further: potency means the concentration at half of the fitted maximal effect; on the % scale 0 is the no-effect control and ±100 the full control effect; nearly all actives have a fitted effect of over 65% in size
Target sequence (P07378 whole entry, looked up): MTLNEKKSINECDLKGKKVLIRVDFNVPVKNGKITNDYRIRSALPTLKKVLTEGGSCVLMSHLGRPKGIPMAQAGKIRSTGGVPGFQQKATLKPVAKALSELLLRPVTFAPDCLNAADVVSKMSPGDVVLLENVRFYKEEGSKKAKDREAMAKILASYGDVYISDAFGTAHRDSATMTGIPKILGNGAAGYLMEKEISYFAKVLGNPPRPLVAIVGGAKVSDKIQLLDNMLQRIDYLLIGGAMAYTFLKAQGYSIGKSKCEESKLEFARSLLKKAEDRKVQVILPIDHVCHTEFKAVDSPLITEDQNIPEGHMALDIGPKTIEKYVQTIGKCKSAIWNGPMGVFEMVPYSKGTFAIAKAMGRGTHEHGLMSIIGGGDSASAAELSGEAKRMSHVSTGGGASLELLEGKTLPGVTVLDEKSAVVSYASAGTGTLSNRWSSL
POLI cherry-pick = Inhibitors of human DNA polymerase iota, confirmation | shares compounds with Pol kappa inh-1 | Pol iota primer extension, TAMRA/BHQ fluorescence | Potency, µM, actives largely listed as inhibitors | 77% of 1,500 active | AID 720496; further: potency means the concentration at half of the fitted maximal effect
Pol kappa inh-2 = confirmation of human DNA polymerase kappa inhibitors; shares compounds with Pol eta inh-1; purified Pol-kappa, fluorescent strand-displacement substrate; Potency, µM, most hits filed as inhibitors; 76% of 920 active; further: potency means the concentration at half of the fitted maximal effect
Pol eta inh-2 = confirmation of human DNA polymerase eta inhibitors | 64% of 2,600 active | shares compounds with Pol eta inh-1 | Pol eta primer extension, TAMRA/BHQ fluorescence, 10 min | Potency, µM, most hits filed as inhibitors | AID 720502; further: potency means the concentration at half of the fitted maximal effect
* hit, by the source's call; u = inconclusive; x = no result given; ! = repeats disagree; [ ] = remark or other dose. Unless noted, the call rests on the fitted dose curve; in most records, active means well fitted curve in the direction sought with a large enough effect; inconclusive means small, poorly fitted or top-dose-only effect, or another doubt; inactive means no such curve, though single readings can be large; an effect the other way counts as inactive or inconclusive.

SMILES	WRN inhibitor	FEN1 inh	Pol kappa inh-1	Pol eta inh-1	Pol beta inh-1	Pol iota inh	POLI cherry-pick	Pol eta inh-2	others
C[C@H]1O[C@@H](O[C@H]2[C@@H](O)C[C@H](O[C@H]3[C@@H](O)C[C@H](O[C@H]4CC[C@]5(C)C6CC[C@]7(C)[C@@H](C8=CC(=O)OC8)CC[C@]7(O)C6CC[C@@H]5C4)O[C@@H]3C)O[C@@H]2C)C[C@H](O)[C@@H]1O (some centres undefined)	x	x	-5.5%[19.4 µM]	x	x	x	x	x
CCN(CC)C(=O)c1ccc2c(c1)C1C=CCC1C(C(=O)O)N2 (centres undefined)	44.7µM*	u	u	3.98µM*	35.5µM*	12.6µM*	x	x	TbPGK inh=u
CC(N)[C@H](O)c1ccc(O)c(O)c1 (some centres undefined)	x	14.1µM*	2.99µM*	3.16µM*	1.78µM*	2.51µM*	15*	37.9*
C[C@]12N[C@@H](Cc3ccccc31)c1ccccc12	x	x	-4.8%[19.4 µM]	x	x	x	x	x
O=C1C=C(N2CC2)c2ccccc2C1=O	44.7µM*	x	x	8.91µM*	x	x	47.4*	30.1*
O=c1cc(OCc2ccccc2)cc[nH]1	4.2%	-0.1%	3.7%	-19.2%	x	52.5%	x	x	BAZ2B confirm=2.24*;AlphaScreen ctr=10µM*
Cc1ncc2n1-c1ccc(Cl)cc1C(c1ccccc1F)=NC2O (centres undefined)	x	x	16.3%[60.1 µM]	x	x	x	x	x
COc1ccc(S(=O)(=O)Nc2ccccc2OC)cc1N=Nc1c(O)[nH]c(=S)[nH]c1=O	u	-20.4%	u	22.4µM*	x	u	42.3*	u	Pol kappa inh-2=42.3*
O=c1ccc2cc(O[C@H]3OC(CO)C(O)C(O)C3O)c(O)cc2o1 (some centres undefined)	x	x	-10.5%[60.1 µM]	x	x	x	x	x
CN(C)[C@@H]1C(=O)C(C(N)=O)=C(O)[C@@]2(O)C(=O)C3=C(O)c4c(O)cccc4[C@@](C)(O)C3[C@H](O)C12 (some centres undefined)	39.8µM*!	15.8µM*!	8.91µM*!	31.6µM*!	x	12.6µM*	u	x
COC(=O)C1=C(c2ccc3ccccc3c2)C[C@@H]2CC[C@H]1N2C(=O)NCC1CC1	4.2%	-11.0%	0.2%	-5.3%	x	22.2%	x	x
CCCCn1c(NC(=O)c2ccc(Br)o2)c(C(=O)OCC)c2nc3ccccc3nc21	u	-15.7%	-10.4%	22.4µM*	u	u	42.3*	19*
C=CCN1C(=O)/C(=C/c2cc(C)n(-c3ccccn3)c2C)C(=O)NC1=S	-19.6%	-3.1%	-1.5%	u	49.6%	-24.6%	x	x
Cc1cc([N+](=O)[O-])c(Cl)cc1NC(=O)C(C)C	3.6%	-3.6%	-11.3%	-14.4%	9.4%	4.8%	x	x
O=C1NC(=O)N(Cc2ccccc2)C(=O)/C1=C/N1CCCc2ccccc21	-20.3%	u	-66.5%	-11.3%	-8.2%	u	x	x
CCN(CC)P(=O)(NC(=O)C(Cl)(Cl)Cl)N(CC)CC.[Cl-].[Cl-].[Cl-].[Nd+3]	u	u	79.4µM*	u	u	u	x	x	TbPGK inh=u
CC(C)c1ccc(N2C(=O)NC(=O)/C(=C/C=C/c3ccco3)C2=O)cc1	50.1µM*	u	39.8µM*	11.2µM*	31.6µM*	12.6µM*	75.2*	30.1*
C=C(C)C(=O)Nc1cccc(C2=NOC3(C2)C[C@@H](C(N)=O)N(C(=O)/C(C)=C/C)C3)c1 (some centres undefined)	u	-19.8%	20µM*	2.51µM*	1.41µM*	35.5µM*	29.9*	6.75*	BAZ2B confirm=3.98*;AlphaScreen ctr=-10.1%;TbPGK inh=u;Pol kappa inh-2=8.44*
CCc1ccc(N2C(=O)NC(=O)/C(=C\C=C\c3ccco3)C2=O)cc1	u	22.4µM*	35.5µM*	20µM*	u	7.08µM*	37.7*	30.1*	Pol kappa inh-2=15*
NN=C1C(Cl)=C(Cl)C(Cl)=C1Cl	-20.0%[11.6 µM]	x	x	u	x	x	67*	u	Pol kappa inh-2=u
Cc1c(C(=O)c2cccc3ccccc23)c2cccc3c2n1[C@@H](CN1CCOCC1)CO3	x	x	-9.8%[60.1 µM]	x	x	x	x	x
CN(C)c1ccc(C=C2C(=O)NC(=O)NC2=O)cc1	-27.9%	-20.4%	3.9%	-2.6%	x	u	x	x
C=CCN1CC[C@]23c4c5ccc(O)c4O[C@@H]2C(=O)CC[C@]3(O)[C@H]1C5	x	x	-10.4%[19.4 µM]	x	x	x	x	x
C=C(C)C(=O)Nc1cccc(C2=NOC3(C2)C[C@H](C(N)=O)N(C(=O)CC)C3)c1 (some centres undefined)	-5.6%	-6.1%	79.4µM*	11.2µM*	3.55µM*	u	x	x	Pol beta inh-2=8.91*;Klenow inh=-16.7;HIV RT counter=1.0;BAZ2B confirm=7.08*;AlphaScreen ctr=-2.9%
CC[C@@]1(O)C(=O)OCc2c1cc1n(c2=O)Cc2cc3cc(O)ccc3nc2-1	x	x	-11.4%[60.1 µM]	x	x	x	x	x
CN1C(=O)NC(=O)/C(=C\c2ccc([N+](=O)[O-])o2)C1=O	25.1µM*	15.8µM*	14.1µM*	2.24µM*	100µM*	2.51µM*	x	x	TbPGK inh=1.83µM*

Screening results deposited in PubChem by National Center for Advancing Translational Sciences (NCATS).
